Calls of active or inactive are those of the source. The calls were made as follows: active = hit-call score of the fitted dose curve at least 0.9, where 1 is the maximum; inactive = score below 0.9.

A short description of this test: ATG_M_19_CIS: Attagene CIS-FACTORIAL HepG2 Assay for M19 Transcription Factor (Internal Marker) (AID 2282939). As to conditions: HepG2 Attagene CIS-FACTORIAL M19 internal marker reporter; actives raise or lower the signal. A digest of the protocol: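 HepG2, MRTU transient transfection, 24 h dosing. Total RNA → RT-PCR → 6-FAM primer extension → HpaI digest → CE fluorescence. Bidirectional curve fit, DMSO negative control.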
As for `CCC(Cc1c(I)cc(I)c(N)c1I)C(=O)O` (stereo not drawn), the outcome was inactive. On the same count and under the same terms, the value for `C=C(C)CCCC` was “inactive”. On the same count and under the same terms, the value for `OCC(F)(F)C(F)(F)C(F)(F)C(F)(F)C(F)(F)C(F)(F)CO` was “inactive”. The same measure, in the same setting: next, `C[C@]12CC[C@H]3C(=CCc4cc(O)ccc43)[C@@H]1CCC2=O`: “inactive”. Turning to `Oc1ccc(C2(c3ccc(O)c(C4CCCCC4)c3)CCCCC2)cc1C1CCCCC1`, the AC50 was 8.87 µM (active). As to `O=C(O)CCC(F)(F)C(F)(F)C(F)(F)C(F)(F)C(F)(F)C(F)(F)C(F)(F)F`, the result was inactive. Regarding `NCC(F)(F)C(F)(F)C(F)(F)C(F)(F)C(F)(F)C(F)(F)F`, the outcome was inactive. On the same count and under the same terms, the value for `CC(C)C(=O)OCc1ccccc1` was “inactive”; that for `CO[Si](C)(CCC(F)(F)C(F)(F)C(F)(F)C(F)(F)C(F)(F)C(F)(F)F)OC` was “inactive”. For the molecule `CCCCCCCCCc1ccc(OCCO)cc1`, the AC50 was 25.2 µM (active). For `FC(F)(F)C(F)(F)C(F)(F)C(F)(F)C(F)(F)C(F)(F)C(F)(F)CCI`, the molecule was called inactive. As for `C[Si](C)O[Si](C)C`, the outcome was inactive.

Regarding `Cc1cnccn1`, the molecule was classed as inactive. Still for that read-out and setting: the value for `NCC(F)(F)C(F)(F)C(F)(F)C(F)(F)C(F)(F)C(F)(F)C(F)(F)C(F)(F)F` was “inactive”; that for `OCC(F)(F)C(F)(F)C(F)(F)CO` was “inactive”. Same read-out and setting: next, `CN(C)C(C)(C)CO`: “inactive”; `Nc1cc([N+](=O)[O-])cc(Cl)c1O`: “inactive”. Same read-out and setting: next, `CCCCCCCCCCCCC[N+](C)(C)Cc1ccccc1`: “inactive”; `OCCCc1cccnc1`: “inactive”. As for `O=C(Cl)C(F)(F)C(F)(F)C(F)(F)C(F)(F)C(F)(F)C(F)(F)C(F)(F)F`, the molecule was classed as inactive. Still for that read-out and setting: the value for `Cc1cc(C)c(O)c(C(C)(C)C)c1` was “inactive”; that for `CCC(=O)OC(C)c1ccccc1` (stereo not drawn) was “inactive”. The same measure, in the same setting: next, `COc1ccccc1C=O`: “inactive”; `O=c1cccc[nH]1`: “inactive”; `CCCCCCCCCCCC(=O)Cl`: “inactive”. Same read-out and setting: the value for `CCN=C1C=CC(=C(c2ccc(N(CC)CC)cc2)c2ccc(N(CC)CC)cc2)c2ccccc21` was “inactive”. With `NC(=O)C(F)(F)C(F)(F)C(F)(F)F`, the outcome was inactive. On the same count and under the same terms, next, `CC(C)CC=C(C=O)c1ccccc1`: “inactive”; `OCC(F)(F)C(F)(F)C(F)(F)C(F)(F)C(F)(F)C(F)(F)C(F)(F)C(F)(F)CO`: “inactive”.

As to `F[Si-2](F)(F)(F)(F)F`, the call was inactive.

Regarding `NC(=O)C(F)(F)C(F)(F)C(F)(F)C(F)F`, the call was inactive.

Turning to `O=C(O)C(F)(F)OC(F)(F)C(F)(F)OC(F)(F)C(F)(F)OC(F)(F)F`, the outcome was inactive. Still for that read-out and setting: the value for `CCCCC(CC)COC(=O)c1ccc(N(C)C)cc1` (stereo not drawn) was “inactive”; that for `CCCCCCCCCCCCCC[P+](CCCC)(CCCC)CCCC` was “inactive”. Same read-out and setting: the value for `C=CCOC(=O)CC(C)C` was “inactive”; that for `O=C=Nc1cccc2c(N=C=O)cccc12` was “inactive”; that for `CC(O)C#CC(C)O` (stereo not drawn) was “inactive”.

Regarding `CCOCN(C(=O)CS(=O)(=O)O)c1c(C)cccc1CC`, the molecule was called inactive.

These data come from PubChem BioAssay (EPA / NIEHS).
